These results are taken from ChEMBL document CHEMBL2218924, “A broad activity screen in support of a chemogenomic map for kinase signalling research and drug discovery” (Biochem J, 2013).

Each structure is given as a SMILES string.

The target of the first assay is Proto-oncogene tyrosine-protein kinase ROS (Homo sapiens) (UniProt P08922). Particulars: at 10 µM.
Sequence of Proto-oncogene tyrosine-protein kinase ROS (Homo sapiens) (P08922 whole entry): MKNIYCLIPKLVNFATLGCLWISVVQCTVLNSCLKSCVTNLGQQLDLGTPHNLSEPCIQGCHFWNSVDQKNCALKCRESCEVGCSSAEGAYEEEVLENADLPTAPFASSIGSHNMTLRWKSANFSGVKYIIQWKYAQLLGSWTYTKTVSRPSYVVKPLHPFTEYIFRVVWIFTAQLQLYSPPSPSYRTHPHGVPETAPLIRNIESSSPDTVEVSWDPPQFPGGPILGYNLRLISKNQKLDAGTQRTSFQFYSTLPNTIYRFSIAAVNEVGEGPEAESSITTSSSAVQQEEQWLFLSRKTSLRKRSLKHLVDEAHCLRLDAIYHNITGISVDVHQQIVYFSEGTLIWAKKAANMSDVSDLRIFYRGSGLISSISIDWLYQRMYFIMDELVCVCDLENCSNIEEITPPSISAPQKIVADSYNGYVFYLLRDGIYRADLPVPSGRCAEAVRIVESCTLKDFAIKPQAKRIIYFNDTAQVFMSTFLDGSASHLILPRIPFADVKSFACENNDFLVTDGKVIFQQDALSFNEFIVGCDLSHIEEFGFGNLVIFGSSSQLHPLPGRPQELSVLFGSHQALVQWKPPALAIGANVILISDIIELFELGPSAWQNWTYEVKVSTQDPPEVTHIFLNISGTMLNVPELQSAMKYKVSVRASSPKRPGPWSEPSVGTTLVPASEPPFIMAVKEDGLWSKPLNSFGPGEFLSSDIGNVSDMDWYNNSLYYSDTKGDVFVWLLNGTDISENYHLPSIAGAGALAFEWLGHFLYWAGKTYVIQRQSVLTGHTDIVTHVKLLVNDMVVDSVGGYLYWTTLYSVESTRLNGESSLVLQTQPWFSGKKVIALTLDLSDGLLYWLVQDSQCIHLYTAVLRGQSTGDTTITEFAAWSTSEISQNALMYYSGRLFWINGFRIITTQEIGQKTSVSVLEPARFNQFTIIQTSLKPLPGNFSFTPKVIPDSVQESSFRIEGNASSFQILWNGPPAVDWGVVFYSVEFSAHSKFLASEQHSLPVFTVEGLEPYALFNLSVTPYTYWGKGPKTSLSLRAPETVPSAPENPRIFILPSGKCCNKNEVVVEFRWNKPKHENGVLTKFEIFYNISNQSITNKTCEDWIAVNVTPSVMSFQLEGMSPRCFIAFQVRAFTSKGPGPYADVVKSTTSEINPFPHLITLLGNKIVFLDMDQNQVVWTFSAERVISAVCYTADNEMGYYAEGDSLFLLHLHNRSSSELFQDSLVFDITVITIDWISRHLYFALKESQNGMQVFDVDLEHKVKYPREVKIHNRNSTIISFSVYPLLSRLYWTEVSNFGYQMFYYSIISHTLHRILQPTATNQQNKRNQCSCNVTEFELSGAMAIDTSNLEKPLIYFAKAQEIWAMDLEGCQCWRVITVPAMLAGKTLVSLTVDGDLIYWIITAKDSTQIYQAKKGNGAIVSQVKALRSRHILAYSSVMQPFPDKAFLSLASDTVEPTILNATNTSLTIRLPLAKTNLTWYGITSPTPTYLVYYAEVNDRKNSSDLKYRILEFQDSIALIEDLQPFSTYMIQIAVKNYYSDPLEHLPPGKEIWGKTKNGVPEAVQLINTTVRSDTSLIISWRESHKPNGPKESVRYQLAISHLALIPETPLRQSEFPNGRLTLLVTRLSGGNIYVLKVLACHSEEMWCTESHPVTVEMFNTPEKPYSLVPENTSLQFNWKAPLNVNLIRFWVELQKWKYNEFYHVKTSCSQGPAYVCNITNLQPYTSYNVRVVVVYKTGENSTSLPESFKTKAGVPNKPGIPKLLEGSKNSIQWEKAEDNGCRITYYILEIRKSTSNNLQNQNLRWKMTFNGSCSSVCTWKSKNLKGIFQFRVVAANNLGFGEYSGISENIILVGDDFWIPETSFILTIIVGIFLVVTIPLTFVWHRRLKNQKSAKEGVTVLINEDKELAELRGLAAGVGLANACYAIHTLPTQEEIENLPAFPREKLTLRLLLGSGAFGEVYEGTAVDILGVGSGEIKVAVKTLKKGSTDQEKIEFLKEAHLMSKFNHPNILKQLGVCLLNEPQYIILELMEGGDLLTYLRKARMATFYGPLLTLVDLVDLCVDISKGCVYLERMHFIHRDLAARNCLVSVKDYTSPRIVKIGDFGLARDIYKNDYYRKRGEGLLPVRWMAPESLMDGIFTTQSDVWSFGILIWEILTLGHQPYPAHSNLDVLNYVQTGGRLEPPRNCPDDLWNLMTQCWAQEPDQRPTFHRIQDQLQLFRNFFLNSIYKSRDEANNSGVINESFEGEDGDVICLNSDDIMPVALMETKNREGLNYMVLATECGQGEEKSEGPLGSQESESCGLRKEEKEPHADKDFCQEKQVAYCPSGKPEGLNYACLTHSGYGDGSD
By residual activity is commonly meant the signal under treatment as a percentage of the control signal. For `O=C(c1ccccc1)c1ccc(N2CCOCC2)cc1O`, the residual activity amounted to 98%.

Consider `O=C(O)/C=C/c1cc(Br)c(Br)c(Br)c1Br`, for which the residual activity is 97%.

Turning to `N#Cc1c(NC(=O)c2cccc3ccccc23)sc2c1CCCC2`, the residual activity was 96%.

As for `O=c1cc(N2CCNCC2)oc2c(-c3ccccc3)cccc12`, the residual activity was determined as 91%.

In the case of `CCCCc1c(-c2ccc(OC)cc2)[nH]c2nccnc12`, the residual activity was determined as 88%.

`COc1cc2nccc(Oc3ccc(NC(=O)Nc4cc(C)on4)c(Cl)c3)c2cc1OC`: the residual activity worked out at 16%.

The next assay has as its target T1, Tyrosine-protein kinase receptor TYRO3 (Homo sapiens) (UniProt Q06418).
T1 sequence (whole entry): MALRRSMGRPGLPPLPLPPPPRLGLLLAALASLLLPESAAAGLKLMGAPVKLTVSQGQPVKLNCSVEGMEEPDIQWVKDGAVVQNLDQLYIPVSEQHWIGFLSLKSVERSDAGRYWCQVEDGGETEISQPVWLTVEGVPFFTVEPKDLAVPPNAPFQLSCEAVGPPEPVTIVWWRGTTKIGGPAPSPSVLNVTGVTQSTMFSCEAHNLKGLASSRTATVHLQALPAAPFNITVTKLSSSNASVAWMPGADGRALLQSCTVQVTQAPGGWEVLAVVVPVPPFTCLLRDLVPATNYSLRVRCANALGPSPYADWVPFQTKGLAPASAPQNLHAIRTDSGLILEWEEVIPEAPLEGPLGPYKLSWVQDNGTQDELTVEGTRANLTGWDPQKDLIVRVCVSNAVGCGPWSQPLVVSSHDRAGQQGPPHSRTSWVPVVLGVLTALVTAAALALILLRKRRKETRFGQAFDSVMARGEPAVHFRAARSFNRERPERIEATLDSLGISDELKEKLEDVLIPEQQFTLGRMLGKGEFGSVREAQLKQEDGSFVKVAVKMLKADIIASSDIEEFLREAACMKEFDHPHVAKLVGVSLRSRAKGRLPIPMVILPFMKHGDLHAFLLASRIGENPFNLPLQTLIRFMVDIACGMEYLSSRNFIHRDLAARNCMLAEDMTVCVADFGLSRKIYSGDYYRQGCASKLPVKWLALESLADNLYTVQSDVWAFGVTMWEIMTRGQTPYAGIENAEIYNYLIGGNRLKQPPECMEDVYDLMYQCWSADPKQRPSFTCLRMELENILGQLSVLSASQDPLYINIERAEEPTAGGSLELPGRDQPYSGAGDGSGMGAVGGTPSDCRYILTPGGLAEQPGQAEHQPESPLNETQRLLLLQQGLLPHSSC
The note with it: at 1 µM.
On to `COc1ccc(CNC(=O)Nc2ncc([N+](=O)[O-])s2)cc1`, for which the residual activity was found to be 106%.

For the compound `N#C/C(=C1/Nc2ccccc2S1)c1ccnc(NCCc2cccnc2)n1`, the residual activity was determined as 97%.

With `Cc1cc(C)c(/C=C2\C(=O)Nc3ccccc32)[nH]1`, the residual activity is 68%.

`CN(C)S(=O)(=O)c1ccc2c(c1)/C(=C/c1cc3c([nH]1)CCCC3)C(=O)N2`: the residual activity is 67%.

On to `COc1ccc(-c2cnc3c(-c4ccsc4)cnn3c2)cc1`, for which the residual activity was 95%.

As to `O=C(O)/C=C/c1cc(Br)c(Br)c(Br)c1Br`, the residual activity is 98%.

Regarding `CCN(CC)CCNC(=O)c1c(C)[nH]c(/C=C2\C(=O)Nc3ccc(Cl)cc32)c1C`, the residual activity came out at 24%.

As to `COc1ccc2c(c1)c(C1=C(c3c[nH]c4ccccc34)C(=O)NC1=O)cn2CCCN(C)C`, the residual activity is 79%.

Take `CC(C)N(CCC(=O)c1ccc2ccccc2c1)Cc1ccccc1`: the residual activity came out at 84%.

Consider `O=c1cc(N2CCNCC2)oc2c(-c3ccccc3)cccc12`, for which the residual activity amounted to 94%.

In the case of `CCCCc1c(-c2ccc(OC)cc2)[nH]c2nccnc12`, the residual activity was determined as 107%.

Regarding `COc1cc2nccc(Oc3ccc(NC(=O)Nc4cc(C)on4)c(Cl)c3)c2cc1OC`, the residual activity was found to be 10%.

On to `Oc1cccc(-c2nc(N3CCOCC3)c3oc4ncccc4c3n2)c1`, for which the residual activity is 82%.

As for `CN([C@@H](Cc1ccc(OS(=O)(=O)c2cccc3cnccc23)cc1)C(=O)N1CCN(c2ccccc2)CC1)S(=O)(=O)c1cccc2cnccc12`, the residual activity was determined as 118%.

The target of another assay is T1, Tyrosine-protein kinase receptor TYRO3 (Homo sapiens). The note with it: at 10 µM.
For the compound `COc1ccc(CNC(=O)Nc2ncc([N+](=O)[O-])s2)cc1`, the residual activity came to 108%.

Regarding `N#C/C(=C1/Nc2ccccc2S1)c1ccnc(NCCc2cccnc2)n1`, the residual activity stood at 74%.

Consider `Cc1cc(C)c(/C=C2\C(=O)Nc3ccccc32)[nH]1`, for which the residual activity is 62%.

Regarding `CN(C)S(=O)(=O)c1ccc2c(c1)/C(=C/c1cc3c([nH]1)CCCC3)C(=O)N2`, the residual activity was found to be 69%.

Regarding `O=C1Nc2ccccc2/C1=C\c1c(Cl)[nH]c2ccccc12`, the residual activity was 67%.

As to `COc1ccc(-c2cnc3c(-c4ccsc4)cnn3c2)cc1`, the residual activity was 93%.

`COc1cc2c(cc1OC)-c1n[nH]c(Nc3cccc(F)c3)c1C2`: the residual activity was 50%.

Turning to `O=C(O)/C=C/c1cc(Br)c(Br)c(Br)c1Br`, the residual activity amounted to 106%.

Turning to `CCN(CC)CCNC(=O)c1c(C)[nH]c(/C=C2\C(=O)Nc3ccc(Cl)cc32)c1C`, the residual activity is -1%.

Take `O=C1Cc2c([nH]c3ccc(Br)cc23)-c2ccccc2N1`: the residual activity came out at 83%.

As to `N#Cc1c(NC(=O)c2cccc3ccccc23)sc2c1CCCC2`, the residual activity turned out to be 92%.

For `COc1ccc2c(c1)c(C1=C(c3c[nH]c4ccccc34)C(=O)NC1=O)cn2CCCN(C)C`, the residual activity was determined as 76%.

As to `O=c1cc(N2CCNCC2)oc2c(-c3ccccc3)cccc12`, the residual activity was 96%.

Regarding `CCCCc1c(-c2ccc(OC)cc2)[nH]c2nccnc12`, the residual activity stood at 105%.

For the compound `COc1cc2nccc(Oc3ccc(NC(=O)Nc4cc(C)on4)c(Cl)c3)c2cc1OC`, the residual activity turned out to be 8%.

`Oc1cccc(-c2nc(N3CCOCC3)c3oc4ncccc4c3n2)c1`: the residual activity is 93%.
